This passage reports outcome results from PubChem BioAssay AID652208 (Broad Institute, 2013).

Potency and affinity values are given separately. Activity calls are given as the source filed them.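 The calls were made as follows: active = Loss of cell signal with fitted half-effect dose at or below twice the top valid tested dose; inconclusive = Poor fit, or flat fit from -70 to -30 percent; inactive = Half-effect above limit, rising signal, or flat within 30 percent.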

A short description of the test: HEK293T cell cytotoxicity, dose response, cytotoxicity control for HIV Vif inhibitor project, cherry-picks (AID 652208). The settings on record: HEK293T viability, CellTiter-Glo luminescence, 24 h; series mostly up to 26 µM.
`COc1ccc(-c2nc(-c3ccccn3)nc(N3CCN(C)CC3)c2C#N)cc1`: the call was inactive.
Turning to `Cc1ccc2c(COC(=O)c3ccccc3OC(F)F)cc(=O)oc2c1`, the outcome was inactive.
With `CCc1ccc(N2C(=O)/C(=C/c3cccs3)N(CC(=O)OC)C2=S)cc1`, the molecule was called inactive.
Regarding `CCC(C)n1c(-c2cccs2)nc2nc3ccccc3nc21` (stereo not drawn), the molecule was called inactive.
Regarding `COc1ccc(NC(=O)Cn2nnc(C(=O)Nc3ccccc3C)c2N)cc1`, the outcome was inactive.
In the case of `NCCCCCC(=O)Nc1ccncc1`, the result was inactive.
Next, `O=C(CN(C(=O)c1csnn1)c1ccc(F)cc1)NCc1ccc2c(c1)OCO2`: “inactive”.
Regarding `CCOc1nc(N2CCCCC2)nc(-n2cc(-c3ccccc3)nn2)n1`, the outcome was inactive.
On to `CC(C(=O)O)c1ccc(N2Cc3ccccc3C2=O)cc1` (stereo not drawn), for which the molecule was classed as inactive.
Regarding `O=C(NCc1ccc(OC(F)(F)F)cc1)c1cccc2c1C(=O)c1ccc(N3CCCCC3)cc1S2(=O)=O`, the molecule was called inactive.
For the molecule `O=C(NCc1cccnc1)NC1(C(F)(F)F)Oc2ccc(Cl)cc2O1` (stereo not drawn), the outcome was inactive.
`O=C(Nc1nn[nH]n1)c1cc(-c2ccc(Cl)c(Cl)c2Cl)nc2ccccc12`: the outcome was inactive.
Turning to `CCCCN1C(=O)/C(=C/C=C2\Oc3ccccc3N2CC)SC1=S`, the call was inactive.
Consider `CCc1nnc(NC(=O)c2sc3nc4cc(C)ccc4cc3c2N)s1`, for which the molecule was classed as inactive.
For `COc1ccccc1CNC(=O)CSC1=NCCS1`, the molecule was classed as inactive.
For `COc1ccccc1C(=O)COC(=O)C1(C)CC1(Cl)Cl` (stereo not drawn), the call was inactive.
On to `COc1ccc(CN(CC(=O)NC2CCCC2)C(=O)CN2C(=O)COc3ccccc32)cc1`, for which the call was inactive.
Then `COc1ccc(CC(NC(C)=O)C(=O)NC2CCN(C(=O)c3ccccc3F)CC2)cc1` (stereo not drawn), with “inactive”; and `O=S(=O)(Nn1cnnc1)c1ccccc1`, with “inactive”; and `Cc1ccnc(SCC(=O)n2c3c(c4ccccc42)CC(C)CC3)n1` (stereo not drawn), with “inactive”.
`COc1c2ccoc2nc2c(OC)c(OC[C@@H](O)C(C)(C)O)ccc12`: the molecule was classed as inactive.
Turning to `O=c1sc(N2CCN(c3ccc(F)cc3)CC2)nc2ccsc12`, the molecule was classed as inactive.
Then `COc1ccc(CN2C3CCC2CC(NC(=O)c2cc(OC)c(OC)c(OC)c2)C3)cc1` (stereo not drawn), with “inactive”; and `O=C(O)CCCCn1c(SCc2ccccc2Cl)nc2ccsc2c1=O`, with “inactive”; and `COc1ccc(CC(=O)OCC(=O)Nc2cccc(Br)c2)cc1`, with “inactive”.
As for `CC(C)(C)NC(=O)CN(Cc1ccc(F)cc1)C(=O)Cn1nnc(-c2ccc(F)cc2)n1`, the result was inactive.
In the case of `O=C(CCCOc1ccc(Br)cc1)NNC(=O)c1ccncc1`, the call was inactive.
Take `COc1cc(-c2cnc3c(NC=O)cc(-c4ccccc4Cl)cn23)cc(OC)c1OC`: the molecule was called inactive.
For the molecule `O=C(NCC1CC1)NC(=O)c1c(F)cccc1Cl`, the molecule was called inactive.
For `O=C(O)c1ccc(-c2nc(-c3cccc(C(F)(F)F)c3)cs2)cc1`, the result was inactive.
In the case of `COc1ccccc1-c1cccc2nccn12`, the molecule was called inactive.
Turning to `C=CCNc1sc(C(=O)c2ccc(Br)s2)c(N)c1C#N`, the outcome was inactive.
For `CNC(=O)c1ccc(NC(=O)c2cc(S(=O)(=O)N(C)C)ccc2N2CCCC2)cc1`, the molecule was called inactive.
Then `COc1cc(OC)cc(C(=O)N[C@H](C(=O)Nc2ccc3c(c2)OCO3)C(C)C)c1`, with “inactive”; and `COc1ccc(-c2ccc3c(N)c(C(=O)c4ccc(OC)c(OC)c4)sc3n2)cc1`, with “inactive”.
Take `COC(CNC(=O)C1CCN(C(=O)c2cc3oc(C)cc3n2Cc2c(F)cccc2Cl)CC1)OC`: the molecule was called inactive.
Then `COc1cc(/C=C/C(=O)OCC(=O)N2CCCc3ccccc32)ccc1O`, with “inactive”; and `Cc1ccc(Nc2cc(=O)[nH]c(=O)[nH]2)cc1C`, with “inactive”.
